Source: PubChem BioAssay (NCATS)
Inconclusive results are not listed. Active and inactive are the calls of the source. The call rests on the fitted dose curve; in most records, active means well fitted curve in the direction sought with a large enough effect; inconclusive means small, poorly fitted or top-dose-only effect, or another doubt; inactive means no such curve, though single readings can be large; an effect the other way counts as inactive or inconclusive.

Tests used:
[1] = biological target: ATP-dependent 6-phosphofructokinase (Trypanosoma brucei brucei) (UniProt O15648); experiment: qHTS Assay to Find Inhibitors of T. brucei phosphofructokinase: hit validation (AID 492961);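 further: luminescence reports ADP formed as PFK phosphorylates fructose-6-phosphate with ATP; on the % scale 0 is the no-effect control and ±100 the full control effect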
Sequence of ATP-dependent 6-phosphofructokinase (Trypanosoma brucei brucei) (O15648 whole entry, looked up): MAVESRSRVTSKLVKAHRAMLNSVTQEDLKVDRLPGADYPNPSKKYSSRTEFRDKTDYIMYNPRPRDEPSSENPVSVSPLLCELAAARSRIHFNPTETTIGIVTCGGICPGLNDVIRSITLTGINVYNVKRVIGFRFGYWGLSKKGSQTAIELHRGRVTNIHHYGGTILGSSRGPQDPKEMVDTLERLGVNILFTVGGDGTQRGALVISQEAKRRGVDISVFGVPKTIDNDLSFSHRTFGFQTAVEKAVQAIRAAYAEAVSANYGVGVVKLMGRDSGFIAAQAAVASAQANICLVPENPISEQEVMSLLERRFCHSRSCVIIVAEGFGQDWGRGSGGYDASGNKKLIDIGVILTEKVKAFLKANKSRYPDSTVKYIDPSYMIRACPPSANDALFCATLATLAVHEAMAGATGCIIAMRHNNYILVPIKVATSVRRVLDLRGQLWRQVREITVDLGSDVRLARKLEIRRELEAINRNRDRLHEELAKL
Summary of the method: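 Measures ADP output of PFK (1.25 nM) at 0.1 mM ATP, 0.5 mM F6P, pH 8.0 TEA buffer with 5 mM MgCl2. No-enzyme wells define full inhibition; uninhibited enzyme wells define zero.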

[2] = qHTS profiling for inhibitors of Plasmodium falciparum proliferation (AID 504749); further: nearly all actives have a fitted effect of over 60% in size; further: potency means the concentration at half of the fitted maximal effect;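 on activity, negative = inhibition: 0% = DMSO vehicle and full inhibition = artemisinin control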; details: P. falciparum in erythrocytes, SYBR Green DNA, 72 h, at 28.7 µM (top of the series)
Summary of the method: (§1)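 Three-day growth assay of blood-stage parasites in erythrocytes (0.3% parasitemia, 2.5% hematocrit) at 37 C, 5% CO2, quantified by SYBR Green DNA staining after overnight detergent lysis.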

[3] = test system: 3D7; experiment: as above; details: P. falciparum in erythrocytes, SYBR Green DNA, 72 h; series mostly up to 28.7 µM
Summary of the method: as §1

[4] = test system: 7G8; experiment: as above; details: P. falciparum in erythrocytes, SYBR Green DNA, 72 h; series mostly up to 28.7 µM
Summary of the method: as §1

[5] = test system: AS120; experiment: as above; details: P. falciparum in erythrocytes, SYBR Green DNA, 72 h; series mostly up to 28.7 µM
Summary of the method: as §1

[6] = test system: ATS189; experiment: as above; details: P. falciparum in erythrocytes, SYBR Green DNA, 72 h; series mostly up to 28.7 µM
Summary of the method: as §1

[7] = test system: CP185; experiment: as above; details: P. falciparum in erythrocytes, SYBR Green DNA, 72 h; series mostly up to 28.7 µM
Summary of the method: as §1

[8] = test system: CP191; experiment: as above; details: P. falciparum in erythrocytes, SYBR Green DNA, 72 h; series mostly up to 28.7 µM
Summary of the method: as §1

[9] = test system: CP192; experiment: as above; details: P. falciparum in erythrocytes, SYBR Green DNA, 72 h; series mostly up to 28.7 µM
Summary of the method: as §1

[10] = test system: CP194; experiment: as above; details: P. falciparum in erythrocytes, SYBR Green DNA, 72 h; series mostly up to 28.7 µM
Summary of the method: as §1

[11] = test system: CP201; experiment: as above; details: P. falciparum in erythrocytes, SYBR Green DNA, 72 h; series mostly up to 28.7 µM
Summary of the method: as §1

[12] = test system: CP203; experiment: as above; details: P. falciparum in erythrocytes, SYBR Green DNA, 72 h; series mostly up to 28.7 µM
Summary of the method: as §1

[13] = test system: CP237; experiment: as above; details: P. falciparum in erythrocytes, SYBR Green DNA, 72 h; series mostly up to 28.7 µM
Summary of the method: as §1

[14] = test system: CP238; experiment: as above; details: P. falciparum in erythrocytes, SYBR Green DNA, 72 h; series mostly up to 28.7 µM
Summary of the method: as §1

[15] = test system: CP247; experiment: as above; details: P. falciparum in erythrocytes, SYBR Green DNA, 72 h; series mostly up to 28.7 µM
Summary of the method: as §1

[16] = test system: CP286; experiment: as above; details: P. falciparum in erythrocytes, SYBR Green DNA, 72 h; series mostly up to 28.7 µM
Summary of the method: as §1

[17] = test system: CP291; experiment: as above; details: P. falciparum in erythrocytes, SYBR Green DNA, 72 h; series mostly up to 28.7 µM
Summary of the method: as §1

[18] = test system: DIV30; experiment: as above; details: P. falciparum in erythrocytes, SYBR Green DNA, 72 h; series mostly up to 28.7 µM
Summary of the method: as §1

[19] = test system: HB3; experiment: as above; details: P. falciparum in erythrocytes, SYBR Green DNA, 72 h; series mostly up to 28.7 µM
Summary of the method: as §1

[20] = test system: P94_40; experiment: as above; details: P. falciparum in erythrocytes, SYBR Green DNA, 72 h; series mostly up to 28.7 µM
Summary of the method: as §1

CCN1CCN(C(=O)NC(C(=O)NC2C(=O)N3C(C(=O)O)=C(CSc4nnnn4C)CSC23)c2ccc(O)cc2)C(=O)C1=O (stereo not given)
inactive: Potency [1] | activity, negative = inhibition ([2]; parasite line A) 1.12% | activity, negative = inhibition ([2]; parasite line B) -9.29% | Potency [3] | Potency [4] | Potency [5] | Potency [6] | Potency [7] | Potency [8] | Potency [9] | Potency [10] | Potency [11] | Potency [12] | Potency [13] | Potency [14] | Potency [15] | Potency [16] | Potency [17] | Potency [18] | Potency [19] | Potency [20]

CCCCC(=O)O[C@]1(C(=O)CO)CCC2C3CCC4=CC(=O)CCC4(C)C3C(O)CC21C (stereo not given in full)
active: Potency [4] 12.6 µM
inactive: Potency [1] | activity, negative = inhibition ([2]; parasite line A) -2.08% | activity, negative = inhibition ([2]; parasite line B) -4.71% | Potency [3] | Potency [5] | Potency [6] | Potency [7] | Potency [8] | Potency [9] | Potency [10] | Potency [11] | Potency [12] | Potency [13] | Potency [14] | Potency [15] | Potency [16] | Potency [17] | Potency [18] | Potency [19] | Potency [20]

C=NC(C(=O)NC1C(=O)N2C1SC(C)(C)C2C(=O)O)c1ccccc1 (stereo not given)
inactive: Potency [1] | activity, negative = inhibition ([2]; parasite line A) 7.65% | activity, negative = inhibition ([2]; parasite line B) -6.25% | Potency [3] | Potency [4] | Potency [5] | Potency [6] | Potency [7] | Potency [8] | Potency [9] | Potency [10] | Potency [11] | Potency [12] | Potency [13] | Potency [14] | Potency [15] | Potency [16] | Potency [17] | Potency [18] | Potency [19] | Potency [20]

O=C(O)c1ccc(N[C@@H]2OC[C@@H](O)[C@@H](O)[C@@H]2O)cc1
inactive: Potency [1] | activity, negative = inhibition ([2]; parasite line A) 8.43% | activity, negative = inhibition ([2]; parasite line B) 9.05% | Potency [3] | Potency [4] | Potency [5] | Potency [6] | Potency [7] | Potency [8] | Potency [9] | Potency [10] | Potency [11] | Potency [12] | Potency [13] | Potency [14] | Potency [15] | Potency [16] | Potency [17] | Potency [18] | Potency [19] | Potency [20]

CO/N=C(/C(=O)N[C@@H]1C(=O)N2C(C(=O)O)=C(CSc3cnns3)CS[C@H]12)c1csc(N)n1
inactive: Potency [1] | activity, negative = inhibition ([2]; parasite line A) 8.36% | activity, negative = inhibition ([2]; parasite line B) 11.8% | Potency [3] | Potency [4] | Potency [5] | Potency [6] | Potency [7] | Potency [8] | Potency [9] | Potency [10] | Potency [11] | Potency [12] | Potency [13] | Potency [14] | Potency [15] | Potency [16] | Potency [17] | Potency [18] | Potency [19] | Potency [20]

OCC1O[C@H](Oc2ccc(O)cc2)C(O)C(O)C1O (stereo not given in full)
inactive: Potency [1] | activity, negative = inhibition ([2]; parasite line A) -4.75% | activity, negative = inhibition ([2]; parasite line B) 1.5% | Potency [3] | Potency [4] | Potency [5] | Potency [6] | Potency [7] | Potency [8] | Potency [9] | Potency [10] | Potency [11] | Potency [12] | Potency [13] | Potency [14] | Potency [15] | Potency [16] | Potency [17] | Potency [18] | Potency [19] | Potency [20]

CCCCCCCCCCCCCCCC(=O)OC[C@H](O)[C@H]1OC[C@@H](O)[C@@H]1O
inactive: Potency [1] | activity, negative = inhibition ([2]; parasite line A) -0.407% | activity, negative = inhibition ([2]; parasite line B) -6.82% | Potency [3] | Potency [4] | Potency [5] | Potency [6] | Potency [7] | Potency [8] | Potency [9] | Potency [10] | Potency [11] | Potency [12] | Potency [13] | Potency [14] | Potency [15] | Potency [16] | Potency [17] | Potency [18] | Potency [19] | Potency [20]

CNC1C(O)C(OC2C(NC(=O)C(O)CN)CC(N)C(OC3OC(CN)C(O)C(O)C3O)C2O)OCC1(C)O (stereo not given)
inactive: Potency [1] | activity, negative = inhibition ([2]; parasite line A) 1.08% | activity, negative = inhibition ([2]; parasite line B) -10.1% | Potency [3] | Potency [4] | Potency [5] | Potency [6] | Potency [7] | Potency [8] | Potency [9] | Potency [10] | Potency [11] | Potency [12] | Potency [13] | Potency [14] | Potency [15] | Potency [16] | Potency [17] | Potency [18] | Potency [19] | Potency [20]

NC(=O)c1ncn(C2OC(CO)C(O)C2O)c1N (stereo not given)
inactive: Potency [1] | activity, negative = inhibition ([2]; parasite line A) 3.47% | activity, negative = inhibition ([2]; parasite line B) 6.51% | Potency [3] | Potency [4] | Potency [5] | Potency [6] | Potency [7] | Potency [8] | Potency [9] | Potency [10] | Potency [11] | Potency [12] | Potency [13] | Potency [14] | Potency [15] | Potency [16] | Potency [17] | Potency [18] | Potency [19] | Potency [20]

CO/N=C(/C(=O)N[C@@H]1C(=O)N2C(C(=O)O)=C(CSC(=O)c3ccco3)CSC12)c1csc(N)n1 (stereo not given in full)
inactive: Potency [1] | activity, negative = inhibition ([2]; parasite line A) 2.76% | activity, negative = inhibition ([2]; parasite line B) 0.141% | Potency [3] | Potency [4] | Potency [5] | Potency [6] | Potency [7] | Potency [8] | Potency [9] | Potency [10] | Potency [11] | Potency [12] | Potency [13] | Potency [14] | Potency [15] | Potency [16] | Potency [17] | Potency [18] | Potency [19] | Potency [20]
